# Several values for one entry are separate records, joined by “and”; a condition that tells them apart may be missing. Equal entries are not always repeated. The campaign covered roughly 5,500 compounds. About 2,000 (36%) were called active. Inconclusive results (about 18%) are left out. Rule as the data show it: active = normalized growth mostly below about 0.91 (no sharp cut-off); inconclusive = no clear call, values can overlap the other calls; inactive = mostly above about 0.92. The list shows a part of the results. Some structures have more than one record in an assay (separate samples or runs), and their calls can disagree.
# Experiment: chemical genetic growth profiling, strain panel (AID 1159580);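 also: tested at 20 µM; growth read once vehicle control cultures reached saturation at 30 °C; 1 = growth at the plate median or of vehicle wells; lower values mean less growth of the strain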
# Details: growth OD
structure (smiles),measurement,setting,value
Fc1ccc(C(c2ccc(F)cc2)N2CCN(C/C=C/c3ccccc3)CC2)cc1,normalized growth,"S. cerevisiae deletion strains, locus YJR075W, strain HOC1, stronger effect = lower value",0.952 (inactive)
same,normalized growth,"S. cerevisiae deletion strains, locus YKL009W, strain mrt4, stronger effect = lower value",0.965 (inactive)
same,normalized growth,"S. cerevisiae deletion strains, locus YKL068W, stronger effect = lower value",0.982 (inactive)
same,normalized growth,"S. cerevisiae deletion strains, locus YKL085W, strain MDH1 (second series), stronger effect = lower value",0.974 (inactive)
same,normalized growth,"S. cerevisiae deletion strains, locus YKL085W, strain MDH1, stronger effect = lower value",0.974 (inactive)
same,normalized growth,"S. cerevisiae deletion strains, locus YKL160W, strain elf1, stronger effect = lower value",0.168 (active)
same,normalized growth,"S. cerevisiae deletion strains, locus YKL190W, strain CNB1, stronger effect = lower value",0.974 (inactive)
same,normalized growth,"S. cerevisiae deletion strains, locus YKR001C, strain vps1, stronger effect = lower value",0.972 (inactive)
same,normalized growth,"S. cerevisiae deletion strains, locus YKR026C, strain gcn3, stronger effect = lower value",0.412 (active)
same,normalized growth,"S. cerevisiae deletion strains, locus YKR091W, strain srl3, stronger effect = lower value",0.444 (active)
same,normalized growth,"S. cerevisiae deletion strains, locus YLL001W, strain dnm1, stronger effect = lower value",0.293 (active)
same,normalized growth,"S. cerevisiae deletion strains, locus YLL026W, stronger effect = lower value",0.257 (active)
same,normalized growth,"S. cerevisiae deletion strains, locus YLL041C, strain sdh2, stronger effect = lower value",0.41 (active)
same,normalized growth,"S. cerevisiae deletion strains, locus YLR027C, strain aat2, stronger effect = lower value",0.306 (active)
same,normalized growth,"S. cerevisiae deletion strains, locus YLR039C, strain RIC1, stronger effect = lower value",1.36 [resistant] (active)
same,normalized growth,"S. cerevisiae deletion strains, locus YLR058C, strain SHM2, stronger effect = lower value",0.981 (inactive)
same,normalized growth,"S. cerevisiae deletion strains, locus YLR102C, strain apc9, stronger effect = lower value",0.988 (inactive)
same,normalized growth,"S. cerevisiae deletion strains, locus YLR113W, strain HOG1, stronger effect = lower value",0.963 (inactive)
same,normalized growth,"S. cerevisiae deletion strains, locus YLR221C, strain rsa3, stronger effect = lower value",0.18 (active)
same,normalized growth,"S. cerevisiae deletion strains, locus YLR258W, strain gsy2, stronger effect = lower value",0.32 (active)
same,normalized growth,"S. cerevisiae deletion strains, locus YLR262C, strain YPT6 (second series), stronger effect = lower value",0.749 (active)
same,normalized growth,"S. cerevisiae deletion strains, locus YLR262C, strain YPT6, stronger effect = lower value",1.34 (inactive)
same,normalized growth,"S. cerevisiae deletion strains, locus YLR268W, strain sec22, stronger effect = lower value",0.933 (inactive)
same,normalized growth,"S. cerevisiae deletion strains, locus YLR320W, strain mms22, stronger effect = lower value",0.137 (active)
same,normalized growth,"S. cerevisiae deletion strains, locus YLR330W, strain CHS5, stronger effect = lower value",0.988 (inactive)
same,normalized growth,"S. cerevisiae deletion strains, locus YLR342W, strain FKS1 (second series), stronger effect = lower value",0.981 (inactive)
same,normalized growth,"S. cerevisiae deletion strains, locus YLR342W, strain FKS1, stronger effect = lower value",0.25 (active)
same,normalized growth,"S. cerevisiae deletion strains, locus YLR357W, strain rsc2, stronger effect = lower value",0.544 (active)
same,normalized growth,"S. cerevisiae deletion strains, locus YLR370C, strain arc18, stronger effect = lower value",0.226 (active)
same,normalized growth,"S. cerevisiae deletion strains, locus YLR371W, strain rom2, stronger effect = lower value",0.969 (inactive)
same,normalized growth,"S. cerevisiae deletion strains, locus YLR384C, strain iki3, stronger effect = lower value",0.957 (inactive)
same,normalized growth,"S. cerevisiae deletion strains, locus YLR418C, strain cdc73, stronger effect = lower value",0.993 (inactive)
same,normalized growth,"S. cerevisiae deletion strains, locus YML016C, strain PPZ1, stronger effect = lower value",0.992 (inactive)
same,normalized growth,"S. cerevisiae deletion strains, locus YML032C, strain rad52, stronger effect = lower value",0.948 (inactive)
same,normalized growth,"S. cerevisiae deletion strains, locus YML120C, strain ndi1, stronger effect = lower value",0.24 (active)
same,normalized growth,"S. cerevisiae deletion strains, locus YML124C, strain tub3, stronger effect = lower value",0.991 (inactive)
same,normalized growth,"S. cerevisiae deletion strains, locus YMR058W, strain fet3, stronger effect = lower value",0.266 (active)
same,normalized growth,"S. cerevisiae deletion strains, locus YMR078C, strain ctf18, stronger effect = lower value",0.966 (inactive)
same,normalized growth,"S. cerevisiae deletion strains, locus YMR125W, strain sto1, stronger effect = lower value",0.17 (active)
same,normalized growth,"S. cerevisiae deletion strains, locus YMR129W, stronger effect = lower value",0.222 (active)
same,normalized growth,"S. cerevisiae deletion strains, locus YMR205C, strain PFK2, stronger effect = lower value",0.332 (active)
same,normalized growth,"S. cerevisiae deletion strains, locus YMR223W, strain ubp8, stronger effect = lower value",0.988 (inactive)
same,normalized growth,"S. cerevisiae deletion strains, locus YMR231W, strain pep5, stronger effect = lower value",0.794 (active)
same,normalized growth,"S. cerevisiae deletion strains, locus YMR263W, strain SAP30, stronger effect = lower value",0.968 (inactive)
same,normalized growth,"S. cerevisiae deletion strains, locus YMR307W, strain GAS1, stronger effect = lower value",1.28 (inactive) and 0.996 (inactive)
same,normalized growth,"S. cerevisiae deletion strains, locus YNL067W, strain RPL9B, stronger effect = lower value",0.964 (inactive)
same,normalized growth,"S. cerevisiae deletion strains, locus YNL071W, strain lat1, stronger effect = lower value",0.119 (active)
same,normalized growth,"S. cerevisiae deletion strains, locus YNL128W, strain TEP1, stronger effect = lower value",0.969 (inactive)
same,normalized growth,"S. cerevisiae deletion strains, locus YNL153C, strain GIM3, stronger effect = lower value",0.959 (inactive) and 0.788 (active)
same,normalized growth,"S. cerevisiae deletion strains, locus YNL183C, strain NPR1, stronger effect = lower value",0.927 (inactive)
same,normalized growth,"S. cerevisiae deletion strains, locus YNL197C, strain WHI3, stronger effect = lower value",1.08 (inactive)
same,normalized growth,"S. cerevisiae deletion strains, locus YNL209W, strain ssb2, stronger effect = lower value",0.573 (active)
same,normalized growth,"S. cerevisiae deletion strains, locus YNL233W, strain BNI4, stronger effect = lower value",0.981 (inactive)
same,normalized growth,"S. cerevisiae deletion strains, locus YNL248C, strain rpa49, stronger effect = lower value",0.227 (active)
same,normalized growth,"S. cerevisiae deletion strains, locus YNL250W, strain rad50, stronger effect = lower value",0.992 (inactive)
same,normalized growth,"S. cerevisiae deletion strains, locus YNL271C, strain bni1, stronger effect = lower value",0.984 (inactive)
same,normalized growth,"S. cerevisiae deletion strains, locus YNL298W, strain CLA4, stronger effect = lower value",0.99 (inactive)
same,normalized growth,"S. cerevisiae deletion strains, locus YNL307C, strain MCK1, stronger effect = lower value",0.992 (inactive)
same,normalized growth,"S. cerevisiae deletion strains, locus YNL322C, strain KRE1 (second series), stronger effect = lower value",0.244 (active)
same,normalized growth,"S. cerevisiae deletion strains, locus YNL322C, strain KRE1, stronger effect = lower value",0.989 (inactive) and 0.962 (inactive)
same,normalized growth,"S. cerevisiae deletion strains, locus YNR049C, strain mso1, stronger effect = lower value",0.334 (active)
same,normalized growth,"S. cerevisiae deletion strains, locus YNR052C, strain pop2, stronger effect = lower value",0.933 (inactive)
same,normalized growth,"S. cerevisiae deletion strains, locus YOL006C, strain TOP1, stronger effect = lower value",0.81 (inactive)
same,normalized growth,"S. cerevisiae deletion strains, locus YOL012C, strain htz1",1.09 (inactive)
same,normalized growth,"S. cerevisiae deletion strains, locus YOL147C, strain pex11, stronger effect = lower value",0.984 (inactive)
same,normalized growth,"S. cerevisiae deletion strains, locus YOR001W, strain rrp6, stronger effect = lower value",0.314 (active)
same,normalized growth,"S. cerevisiae deletion strains, locus YOR061W, strain CKA2, stronger effect = lower value",0.982 (inactive)
same,normalized growth,"S. cerevisiae deletion strains, locus YOR069W, strain VPS5, stronger effect = lower value",0.995 (inactive)
same,normalized growth,"S. cerevisiae deletion strains, locus YOR070C, strain gyp1, stronger effect = lower value",0.126 (active)
same,normalized growth,"S. cerevisiae deletion strains, locus YOR080W, strain dia2, stronger effect = lower value",0.423 (active)
same,normalized growth,"S. cerevisiae deletion strains, locus YOR083W, strain WHI5 (second series), stronger effect = lower value",1.05 (inactive)
same,normalized growth,"S. cerevisiae deletion strains, locus YOR083W, strain WHI5, stronger effect = lower value",0.36 (active)
same,normalized growth,"S. cerevisiae deletion strains, locus YOR106W, strain vam3, stronger effect = lower value",0.33 (active)
same,normalized growth,"S. cerevisiae deletion strains, locus YOR136W, strain idh2, stronger effect = lower value",0.989 (inactive)
same,normalized growth,"S. cerevisiae deletion strains, locus YOR144C, strain elg1, stronger effect = lower value",0.982 (inactive)
same,normalized growth,"S. cerevisiae deletion strains, locus YOR184W, strain ser1, stronger effect = lower value",1.03 (inactive)
same,normalized growth,"S. cerevisiae deletion strains, locus YOR231W, strain MKK1, stronger effect = lower value",1 (inactive)
same,normalized growth,"S. cerevisiae deletion strains, locus YOR265W, strain rbl2, stronger effect = lower value",0.251 (active)
same,normalized growth,"S. cerevisiae deletion strains, locus YOR270C, strain vph1, stronger effect = lower value",0.156 (active)
same,normalized growth,"S. cerevisiae deletion strains, locus YOR290C, strain snf2, stronger effect = lower value",0.245 (active)
same,normalized growth,"S. cerevisiae deletion strains, locus YOR316C, strain cot1, stronger effect = lower value",0.967 (inactive)
same,normalized growth,"S. cerevisiae deletion strains, locus YPL051W, strain arl3, stronger effect = lower value",0.474 (active)
same,normalized growth,"S. cerevisiae deletion strains, locus YPL055C, strain LGE1, stronger effect = lower value",0.96 (inactive)
same,normalized growth,"S. cerevisiae deletion strains, locus YPL078C, strain atp4, stronger effect = lower value",0.316 (active)
same,normalized growth,"S. cerevisiae deletion strains, locus YPL106C, strain sse1, stronger effect = lower value",0.223 (active)
same,normalized growth,"S. cerevisiae deletion strains, locus YPL240C, strain hsp82, stronger effect = lower value",0.338 (active)
same,normalized growth,"S. cerevisiae deletion strains, locus YPL241C, strain CIN2, stronger effect = lower value",0.981 (inactive)
same,normalized growth,"S. cerevisiae deletion strains, locus YPL256C, strain CLN2, stronger effect = lower value",0.97 (inactive)
same,normalized growth,"S. cerevisiae deletion strains, locus YPR119W, strain clb2, stronger effect = lower value",0.979 (inactive)
same,normalized growth,"S. cerevisiae deletion strains, locus YPR141C, strain kar3, stronger effect = lower value",0.999 (inactive)
same,normalized growth,"S. cerevisiae deletion strains, locus YPR163C, strain tif3, stronger effect = lower value",0.959 (inactive)
same,normalized growth,"S. cerevisiae deletion strains, locus YPR167C, strain met16, stronger effect = lower value",0.964 (inactive)
same,normalized growth,"S. cerevisiae deletion strains, strain wtn01, stronger effect = lower value",0.957 (inactive)
same,normalized growth,"S. cerevisiae strains, strain wild type, stronger effect = lower value",0.984 (inactive)

# — PubChem BioAssay AID1159580 (chemical genetic matrix, 2015)
